# Reference: PubChem BioAssay
# Activity calls are given as the source filed them.
# Key:
# [1] = target: Albumin (Bos taurus) (UniProt P02769); assay: compounds binding labelled BSA control protein – biochemical, small-molecule microarray, Alexa647 label, 635/667 nm fluorescence, artefact control for SMM control protein annotation, profiling panel (AID 1118); settings: BSA-A647 binding, fluorescence 635 nm, higher = more signal;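 further: score merges 667 nm emission intensity and signal-to-noise per printed compound spot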
# Sequence of Albumin (Bos taurus) (P02769 whole entry, looked up): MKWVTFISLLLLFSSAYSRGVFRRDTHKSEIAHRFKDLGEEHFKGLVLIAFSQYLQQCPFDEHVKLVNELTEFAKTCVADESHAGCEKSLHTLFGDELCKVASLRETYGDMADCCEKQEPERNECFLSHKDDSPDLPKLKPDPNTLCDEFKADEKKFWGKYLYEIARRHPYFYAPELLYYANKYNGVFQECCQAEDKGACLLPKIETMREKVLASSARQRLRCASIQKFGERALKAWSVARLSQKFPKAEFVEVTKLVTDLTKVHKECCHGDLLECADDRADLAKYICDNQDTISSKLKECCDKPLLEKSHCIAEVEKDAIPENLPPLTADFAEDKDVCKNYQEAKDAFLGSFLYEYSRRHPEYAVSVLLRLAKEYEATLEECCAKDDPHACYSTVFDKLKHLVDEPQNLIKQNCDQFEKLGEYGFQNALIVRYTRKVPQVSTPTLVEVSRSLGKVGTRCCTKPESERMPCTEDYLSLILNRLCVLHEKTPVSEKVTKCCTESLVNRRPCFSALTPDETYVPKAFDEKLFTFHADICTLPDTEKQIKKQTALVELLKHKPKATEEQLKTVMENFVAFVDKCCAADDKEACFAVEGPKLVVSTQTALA
# [2] = probe aXIP binding to arrayed compounds – biochemical, NeuroSMM set, 635/667 nm fluorescence, primary screen (AID 1119); settings: small-molecule microarray, higher = more signal, called active from +8 up or from −8 down;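 further: probe is the protein aXip251-270 applied at 1 µg/mL to compound-printed slides; binding of probe to printed compounds measured as 667 nm fluorescence plus signal to noise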
# [3] = probe aNOTCH3 binding on compound microarray – biochemical, small-molecule microarray, 635/667 nm fluorescence, primary screen (AID 1120); settings: higher = more signal;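 further: probe is a biotin-tagged antibody raised against NOTCH3 rather than NOTCH3 protein; score merges spot fluorescence near 667 nm with spot signal to noise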
# [4] = probe aNOTCH2 binding on compound microarray – biochemical, small-molecule microarray, 635/667 nm fluorescence, primary screen (AID 1121); settings: higher = more signal;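 further: score merges feature fluorescence read at 667 nm with its signal to noise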
# [5] = target: Carbonic anhydrase 2 (Homo sapiens) (UniProt P00918); assay: compounds binding carbonic anhydrase 2 – biochemical, small-molecule microarray, Alexa647-labelled CAII, profiling panel (AID 1122); settings: CAII-A647 binding fluorescence, higher = more signal
# [6] = COS7 lysate on small-molecule microarray, probe aHis, 635 nm (AID 1123); settings: COS7 cell lysate, fluorescence, higher = more signal;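 further: z-score combines 667nm fluorescence intensity with signal-to-noise per printed compound spot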
# [7] = probe aLAP1 signal on lysate-treated microarray – cell lysate, small-molecule microarray, COS7 lysate, primary screen (AID 1124); settings: probe aLAP1, fluorescence, higher = more signal;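 further: lysate comes from COS7 cells expressing LAP1 and is applied at 0.3 µg/mL; score merges spot fluorescence near 667 nm with signal-to-noise over triplicate slides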
# [8] = test system: Sam68 (KHDRBS1); assay: compounds binding KHDRBS1 protein – biochemical, small-molecule microarray, 635 nm fluorescence, primary screen (AID 1125); settings: higher = more signal;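 further: score merges 667 nm channel intensity with signal to noise over triplicate slides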
# [9] = test system: Chordin-like protein 2 (CHRDL2); assay: compounds binding chordin-like 2 – biochemical, small-molecule microarray, 635 nm fluorescence, primary screen (AID 1126); settings: fluorescence 635 nm, higher = more signal;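 further: printed compound slides probed with Chrdl2 protein at 4 µg/mL for 1 h at 4 C; score merges 667 nm emission intensity with signal to noise over three replicate slides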
# [10] = target: Concanavalin-A (Canavalia ensiformis) (UniProt P02866); assay: compounds binding concanavalin A lectin – biochemical, small-molecule microarray, Alexa647 label, 635 nm, artefact control for SMM control protein annotation, primary screen (AID 1127); settings: ConA-A647 binding fluorescence, higher = more signal;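 further: z combines 667 nm emission intensity with signal-to-noise across three replicate slides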
# Sequence of Concanavalin-A (Canavalia ensiformis) (P02866 whole entry, looked up): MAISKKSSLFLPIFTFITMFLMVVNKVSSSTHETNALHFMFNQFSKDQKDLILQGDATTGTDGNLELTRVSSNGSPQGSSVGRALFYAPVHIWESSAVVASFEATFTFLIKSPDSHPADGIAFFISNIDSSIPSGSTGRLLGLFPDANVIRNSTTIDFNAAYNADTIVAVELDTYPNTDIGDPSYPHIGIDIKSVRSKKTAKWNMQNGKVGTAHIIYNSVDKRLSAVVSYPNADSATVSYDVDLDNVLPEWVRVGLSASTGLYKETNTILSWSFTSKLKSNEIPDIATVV
# [11] = compounds binding Alexa647 anti-His antibody – biochemical, small-molecule microarray, 635 nm fluorescence, artefact control for SMM control protein annotation, primary screen (AID 1128); settings: higher = more signal;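 further: score merges feature fluorescence with signal-to-noise for each printed compound spot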
# [12] = test system: Human papillomavirus type 1a E7 protein (residues 1-88); assay: HPV1a E7 small-molecule binders, primary screen, biochemical, small-molecule microarray, residues 1-88, 635 nm (AID 1129); settings: small-molecule microarray binding, fluorescence 635 nm; higher = more signal
# [13] = target: Focal adhesion kinase 1 (Homo sapiens) (UniProt Q05397); assay: PTK2 protein binding on printed compound slides – biochemical, small-molecule microarray, 635/667 nm fluorescence, BSA, DTT, primary screen (AID 1130); settings: 635 nm fluorescence, higher = more signal;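 further: composite of spot emission at 667 nm and signal to noise over triplicate slides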
# Sequence of Focal adhesion kinase 1 (Homo sapiens) (Q05397 whole entry, looked up): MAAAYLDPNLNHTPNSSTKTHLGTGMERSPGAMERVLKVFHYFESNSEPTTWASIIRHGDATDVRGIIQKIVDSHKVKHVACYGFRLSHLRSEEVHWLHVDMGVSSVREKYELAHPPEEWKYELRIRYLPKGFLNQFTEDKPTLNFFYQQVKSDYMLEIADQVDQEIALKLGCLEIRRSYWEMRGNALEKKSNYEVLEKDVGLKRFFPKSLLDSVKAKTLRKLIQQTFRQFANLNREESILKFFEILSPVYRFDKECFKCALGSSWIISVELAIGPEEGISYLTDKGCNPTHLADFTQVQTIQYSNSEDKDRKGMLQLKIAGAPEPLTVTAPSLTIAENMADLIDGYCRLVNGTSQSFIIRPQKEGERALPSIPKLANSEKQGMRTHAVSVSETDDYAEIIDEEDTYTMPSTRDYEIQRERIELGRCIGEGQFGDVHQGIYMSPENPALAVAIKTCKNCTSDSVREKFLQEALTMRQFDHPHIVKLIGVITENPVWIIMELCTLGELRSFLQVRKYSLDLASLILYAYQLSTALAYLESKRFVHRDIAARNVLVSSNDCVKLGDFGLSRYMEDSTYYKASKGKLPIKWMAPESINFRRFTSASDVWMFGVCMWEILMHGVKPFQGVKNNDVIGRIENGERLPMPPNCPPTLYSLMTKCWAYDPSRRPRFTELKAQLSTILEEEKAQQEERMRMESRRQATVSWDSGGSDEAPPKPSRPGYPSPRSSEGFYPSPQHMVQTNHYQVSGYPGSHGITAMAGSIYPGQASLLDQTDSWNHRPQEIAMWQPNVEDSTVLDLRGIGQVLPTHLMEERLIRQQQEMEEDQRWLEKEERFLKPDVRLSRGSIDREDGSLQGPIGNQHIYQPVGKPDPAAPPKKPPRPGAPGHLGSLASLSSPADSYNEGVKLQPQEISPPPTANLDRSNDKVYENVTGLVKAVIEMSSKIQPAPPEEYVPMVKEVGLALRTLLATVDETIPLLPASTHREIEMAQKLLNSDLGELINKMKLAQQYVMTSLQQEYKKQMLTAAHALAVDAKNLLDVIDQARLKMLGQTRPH
# [14] = test system: Fibrinogen (Alexa647-labelled); assay: Alexa647-fibrinogen binding to printed small molecules – biochemical, small-molecule microarray, 635/667 nm fluorescence, artefact control for SMM control-protein annotation, profiling panel (AID 1131); settings: fibrinogen-A647 binding fluorescence, higher = more signal;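 further: z-score merges 667 nm fluorescence with per-spot signal-to-noise over triplicate slides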
# [15] = target: Follistatin (Homo sapiens) (UniProt P19883); assay: FST protein binding to printed compounds – biochemical, small-molecule microarray, 635/667 nm fluorescence, primary screen (AID 1132); settings: 635 nm fluorescence, higher = more signal
# Sequence of Follistatin (Homo sapiens) (P19883 whole entry, looked up): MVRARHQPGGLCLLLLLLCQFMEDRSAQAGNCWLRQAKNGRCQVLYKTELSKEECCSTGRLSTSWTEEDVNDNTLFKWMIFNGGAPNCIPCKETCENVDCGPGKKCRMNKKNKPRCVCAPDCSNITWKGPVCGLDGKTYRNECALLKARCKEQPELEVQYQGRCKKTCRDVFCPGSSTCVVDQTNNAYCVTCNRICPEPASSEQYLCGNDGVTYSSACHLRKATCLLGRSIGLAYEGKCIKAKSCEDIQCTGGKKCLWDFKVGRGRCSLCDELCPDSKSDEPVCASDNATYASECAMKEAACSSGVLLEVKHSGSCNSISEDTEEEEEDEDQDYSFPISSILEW
# [16] = target: Fibroblast growth factor 2 (Homo sapiens) (UniProt P09038); assay: basic fibroblast growth factor binding to printed compounds – biochemical, small-molecule microarray, 635/667 nm fluorescence, primary screen (AID 1133); settings: FGF2, fluorescence 635/667, higher = more signal
# Sequence of Fibroblast growth factor 2 (Homo sapiens) (P09038 whole entry, looked up): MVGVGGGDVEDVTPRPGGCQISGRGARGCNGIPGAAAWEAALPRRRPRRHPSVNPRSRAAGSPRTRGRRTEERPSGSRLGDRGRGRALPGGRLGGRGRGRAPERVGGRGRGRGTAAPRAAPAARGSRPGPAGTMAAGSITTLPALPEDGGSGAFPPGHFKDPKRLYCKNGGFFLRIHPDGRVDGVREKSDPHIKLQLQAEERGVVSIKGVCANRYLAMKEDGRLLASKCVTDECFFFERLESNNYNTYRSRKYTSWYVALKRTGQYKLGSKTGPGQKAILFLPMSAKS
# [17] = JC-1 mitochondrial potential readout, lung cancer cells – cell-based, A549, JC-1 fluorescence, basal, 24 h, 100 nL, profiling panel (AID 1138); settings: higher = more signal;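 further: A549 lung adenocarcinoma cells under basal conditions with no added stimulus; test concentration not given here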
# [18] = test system: Lefty1; assay: Lefty1 protein binding to printed compounds – biochemical, small-molecule microarray, 635/667 nm fluorescence, primary screen (AID 1139); settings: fluorescence 635/667, higher = more signal
# [19] = test system: wheat germ agglutinin (Triticum aestivum), Alexa647-labelled; assay: Alexa647-WGA lectin binding to printed small molecules – biochemical, small-molecule microarray, 635/667 nm fluorescence, artefact control for SMM control-protein annotation, profiling panel (AID 1140); settings: WGA-A647 binding, 635 nm fluorescence, higher = more signal;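 further: score merges 667 nm feature emission with signal to noise over triplicate slides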
# [20] = target: Luciferin 4-monooxygenase (Photinus pyralis) (UniProt P08659); assay: inhibition of purified Photinus pyralis luciferase – biochemical, luminescence, purified enzyme, 2006 set, primary screen (AID 1141); settings: purified firefly luciferase, SteadyGlo luminescence, 30 min; higher = more signal, called active from +8 up or from −8 down;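 further: cell-free assay with purified firefly luciferase at 100 ng per well in PBS; test concentration not given here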
# Sequence of Luciferin 4-monooxygenase (Photinus pyralis) (P08659 whole entry, looked up): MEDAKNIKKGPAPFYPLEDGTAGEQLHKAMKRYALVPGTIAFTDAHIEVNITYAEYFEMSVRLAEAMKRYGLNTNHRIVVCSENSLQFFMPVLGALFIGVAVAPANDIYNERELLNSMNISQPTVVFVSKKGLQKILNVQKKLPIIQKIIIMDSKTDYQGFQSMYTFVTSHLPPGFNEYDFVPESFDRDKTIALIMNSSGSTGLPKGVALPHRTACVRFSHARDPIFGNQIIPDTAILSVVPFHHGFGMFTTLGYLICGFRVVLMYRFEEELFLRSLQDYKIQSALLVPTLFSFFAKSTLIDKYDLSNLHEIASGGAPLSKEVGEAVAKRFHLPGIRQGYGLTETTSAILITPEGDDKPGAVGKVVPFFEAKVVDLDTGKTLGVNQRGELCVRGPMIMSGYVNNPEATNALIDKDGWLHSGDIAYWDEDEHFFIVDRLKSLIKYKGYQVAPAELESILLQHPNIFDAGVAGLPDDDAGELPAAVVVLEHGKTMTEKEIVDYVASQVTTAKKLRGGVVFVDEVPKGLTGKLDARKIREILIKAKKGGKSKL
SMILES,composite z-score [1],composite Z-score [2],composite z-score [3],composite z-score [4],composite z-score [5],composite z-score [6],composite z-score [7],composite z-score [8],composite z-score [9],composite z-score [10],composite z-score [11],composite z-score [12],composite z-score [13],composite z-score [14],composite z-score [15],composite z-score [16],z-score [17],composite z-score [18],composite z-score [19],z-score [20]
[N-]=[N+]=NCc1ccccc1[C@H]1OC(c2ccc(OCCCO)cc2)=N[C@@]1(Cc1ccccc1)C(=O)O,0.179,-0.365 (inactive),0.102,-0.106,0.63,1.05,-0.289,1.13,-0.469,1.11,1.97,0.762,0.551,0.472,1.31,1.42,-0.0378,0.195,0.611,-0.0016 (inactive)
CCOC(=O)C[C@H]1[C@H](OC(=O)c2ccc(C(=O)c3ccccc3)cc2)[C@@H](NC(=O)c2ccc3ccccc3n2)c2cc(OCCCO)ccc2N1C(=O)c1ccc2ccccc2n1,0.802,0.525 (inactive),0.16,-0.101,0.245,0.847,0.808,0.616,-0.0787,0.564,-0.0631,1.06,-0.0481,0.887,0.37,0.146,1.5,0.105,0.515,-0.857 (inactive)
Cc1c(NC(=O)/C(C#N)=C/C=C/c2ccccc2)c(=O)n(-c2ccccc2)n1C,0.566,0.54 (inactive),0.0859,0.136,0.682,0.811,-0.195,-0.144,0.427,0.802,0.378,0.466,-0.358,0.68,0.58,0.366,-0.158,0.451,0.343,-5.86 (inactive)
CCOC(=O)C[C@H]1[C@H](OC(=O)c2cc3ccccc3oc2=O)[C@@H](NC(=O)c2ccc3ccccc3c2)c2cc(OCCCO)ccc2N1C(=O)c1ccccc1,0.342,0.465 (inactive),0.0745,-0.123,0.571,0.224,0.334,1.29,0.234,0.275,0.138,1.2,0.482,0.414,1.08,0.512,-0.59,1.09,0.357,0.151 (inactive)
CC(C)(C)OC(=O)CC[C@]1(C(=O)NCC(O)CO)N=C(c2ccc(OCCCO)cc2)O[C@H]1c1ccccc1CN=[N+]=[N-] (stereo not given in full),0.906,1.27 (inactive),0.883,0.382,0.747,2.82,1.58,1.16,0.0916,1,2.31,0.705,-0.0371,1.03,0.662,0.703,-0.101,-0.637,0.959,-0.718 (inactive)
O=C(NCC(F)(F)F)[C@@H]1c2ccccc2C(=O)N(Cc2ccccc2)[C@H]1c1ccc(CO)cc1,-1.27,0.111 (inactive),-0.354,-0.0586,0.723,1.08,0.345,-0.141,-1.57,-0.331,1.52,-1.3,-0.813,-1.17,-1.25,-1.34,0.764,-1.57,-0.595,-0.363 (inactive)
C=C(CCCC)C(=O)CC[C@H](OC(=O)c1ccccc1-c1ccccc1C(=O)O)c1ccc(CO)o1,0.734,0.0663 (inactive),-0.0014,-0.14,0.15,0.455,0.645,1.29,0.82,0.933,1.22,1.22,-0.116,0.954,1.1,0.905,-0.541,1.57,1.14,-1.96 (inactive)
O=C1C2C=CC(C(O)c3ccccn3)N(Nc3ccccc3F)C2C(=O)N1c1ccccc1 (stereo not given),0.127,-0.21 (inactive),-0.0918,-0.111,0.766,0.596,0.753,0.0702,0.194,0.634,-0.0724,0.525,1.27,0.696,0.101,-0.0308,1.03,-0.377,0.253,-0.323 (inactive)
O=C1C2C=CC(C(O)CCc3ccccc3)N(Nc3ccccc3)C2C(=O)N1c1ccccc1 (stereo not given),0.861,-0.107 (inactive),0.185,0.0278,0.65,2.82,0.899,1.3,-0.788,1.2,1.89,1.23,0.477,0.889,0.471,-0.464,-0.411,0.38,1.44,-0.0874 (inactive)
Cc1ccc(F)cc1S(=O)(=O)N[C@@H]1CCN(Cc2ccc(C(F)(F)F)cc2)C1,-0.973,0.512 (inactive),-0.159,-0.173,-0.171,0.0774,0.242,0.144,0.509,-0.628,-0.175,-0.704,-0.0343,-0.292,0.277,-0.456,0.197,0.22,-0.655,-0.0404 (inactive)
CN1C(=O)C2C=CC(C(O)C(c3ccccc3)c3ccccc3)N(Nc3ccccc3)C2C1=O (stereo not given),0.959,0.462 (inactive),0.466,0.0018,0.453,2.72,-0.167,1.31,0.106,1.16,0.889,1.19,0.668,1.03,1.36,0.0635,0.0496,0.643,0.889,-0.0128 (inactive)
